# According to PubChem BioAssay (Tox21):
# Records with an inconclusive call do not appear. Calls of active or inactive are those of the source. The call rests on the fitted dose curve; in most records, active means well fitted cell-killing curve with a large enough effect in the repeat runs (not every such curve was filed as active); inconclusive means weak or mixed curves, or effect the other way; inactive means no such curve, though single readings can be large or run the other way.
# Assay: qHTS assay to identify small molecule antagonists of the estrogen related receptor signaling pathway with the pleiotropic PPARgamma coactivator (PGC) from Tox21 10K library - cell viability counter screen (AID 1224840); further: nearly all actives have a fitted effect of over 40% in size
# Settings: PGC/ERR reporter cells viability, CellTiter-Fluor, 17.5 h; series mostly up to 92.4 µM; viability change, negative = cytotoxic: at the top concentration
# Source text: National Center for Advancing Translational Sciences [NCATS]
# NIH Chemical Genomics Center [NCGC]
# U.S. Environmental Protection Agency [EPA]
# National Institutes of Environmental Health Sciences [NIEHS]
# National Toxicology Program [NTP]
# U.S. Food and Drug Administration [FDA]
# Estrogen related receptors (ERRs), the first orphan nuclear receptors discovered, play an important role in the control of cellular energy metabolism. ERRs are required for high-energy production in response to the environmental challenges. The pleiotropic PPARgamma coactivator (PGC) is a major partner of ERR and a key regulator in energy homeostasis. Together they have been implicated in the etiology of metabolic disorders such as Type 2 diabetes and metabolic syndrome. ERR-alpha was also identified as an adverse marker for breast cancer progression; ERR-alpha-positive tumors have a poor prognosis. To screen and to identify environmental compounds that perturb the ERR and PGC/ERR signaling pathways could provide valuable information for potential therapeutic or preventive measures in the treatment of metabolic disease. To differentiate true PGC/ERR antagonists or agonist from cytotoxic substances, the assay is multiplexed with cell viability assay.
# Tox21 Assay Protocol Summary:
# The PGC/ERR cells were dispensed at 2,000 cells/5 ul/well in 1536-well white plates using a Multidrop dispenser. After the assay plates were incubated at a 37 C/5% CO2 incubator for 6 hours, 23 nL of compounds dissolved in DMSO, positive and negative controls or DMSO only was transferred to the assay plate by a pin tool. The plates were incubated at 37 C for 17.5 hours. 1 ul/well of CellTiter-Fluor reagent was added into the assay plates using a Flying Reagent Dispenser. After 30-minute incubation at 37 C/5% CO2, the fluorescence intensity in the plates was measured using a ViewLux plate reader.
# On the % scale 0 is the no-effect control and ±100 the full control effect.
SMILES,"viability change, negative = cytotoxic",Potency
O=P(O)(O)c1ccccc1,-0.0812% (inactive),–
C#CC(C)(C)O,-0.698% (inactive),–
CC1N=C(N)OC1c1ccccc1 (stereo not given),11.1% (inactive),–
COC(=O)c1ccccc1CS(=O)(=O)NC(=O)Nc1nc(OC)cc(OC)n1,-3.56% (inactive),–
C=C1CC[C@@]2(O)[C@H]3Cc4ccc(O)c5c4[C@@]2(CCN3CC2CC2)[C@H]1O5,0.4% [at 42.5 µM] (inactive),–
COP(=O)(O)OC,5.81% (inactive),–
O=C(O)C(Br)(Br)Br,0.11% (inactive),–
CCCC(C)C1(CC)C(=O)N=C(S)NC1=O (stereo not given),1.42% [at 42.5 µM] (inactive),–
CS(=O)(=O)Cl,2.44% (inactive),–
COc1cc(CCN)cc(OC)c1OC,10.4% (inactive),–
Oc1ccc(Cc2ccc(O)cc2)cc1,-3.4% (inactive),–
CCC(=O)OC1(c2ccccc2)CCN(C)CC1,11.9% (inactive),–
Clc1nc(Cl)nc(Nc2ccccc2Cl)n1,5.44% (inactive),–
CC[C@H](N)c1ccccc1,5.73% (inactive),–
C/C(=N\NC(=O)Nc1cc(F)cc(F)c1)c1ncccc1C(=O)O,–,inactive
CC(C)NCC(O)c1ccc([N+](=O)[O-])cc1 (stereo not given),-9.71% [at 42.5 µM] (inactive),–
COc1cccc(C=O)c1,3.93% (inactive),–
CCN[C@H](C)Cc1cccc(C(F)(F)F)c1,2% (inactive),–
COc1ccc2c(C(=O)c3ccc(Cl)cc3)c(C)n(CC(=O)O)c2c1,11.9% [at 42.5 µM] (inactive),–
C=C(C)[C@H]1CN[C@H](C(=O)O)[C@H]1CC(=O)O,3.44% [at 42.5 µM] (inactive),–

SMILES,"viability change, negative = cytotoxic",Potency
ClC(Cl)(Cl)Cl,0.141% (inactive),–
Clc1ccc(C(Cl)(Cl)Cl)cn1,3.09% (inactive),–
O=C(Cl)OCc1ccccc1,3.76% (inactive),–
C=CC1(C)OC(=O)N(c2cc(Cl)cc(Cl)c2)C1=O (stereo not given),–,inactive
CC[C@H](O)C(C[C@H](C)N(C)C)(c1ccccc1)c1ccccc1,-11.1% (inactive),–
CCN(CC)C1CCCCC1,-0.88% (inactive),–
NNC(N)=O,2.43% (inactive),–
CC(C)[C@]12CC(=O)[C@H](C)[C@H]1C2,-13.9% (inactive),–
NCC1(CC(=O)O)CCCCC1,9.21% [at 42.5 µM] (inactive),–
O=C(Cl)/C=C/C(=O)Cl,2.74% (inactive),–
COc1ccccc1OC,18.7% (inactive),–
CN(CCO)CCO,4.77% (inactive),–
CCOC(=O)C(Cl)Cc1cc(-n2nc(C)n(C(F)F)c2=O)c(F)cc1Cl (stereo not given),-0.279% (inactive),–
CN1COCN(Cc2cnc(Cl)s2)/C1=N\[N+](=O)[O-],2.37% (inactive),–
COP(=O)(OC)O/C(C)=C/C(=O)N(C)C,3.75% (inactive),–
CCCC(C)(COC(N)=O)COC(N)=O,1.31% (inactive),–
CCCCS(=O)(=O)Cl,6.85% (inactive),–
BrCC1CO1 (stereo not given),6.28% (inactive),–
O=C(O)CBr,-0.11% (inactive),–
O=C1CCCCC1Cl (stereo not given),2.44% (inactive),–
